The text below walks through data of PubChem BioAssay.

Test [1] relates to Aerobactin synthetase IucA (Klebsiella pneumoniae). The test can be described thus: IucA aerobactin synthetase inhibitors, biochemical, Tocris library, absorbance (AID 1345561; call rule not given here;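 further: 100% = enzyme without compound and 0% = no enzyme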). As to conditions: purified IucA enzyme assay, absorbance (OD) read-out; stronger effect = lower value;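 tested at 8 µM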.
Test [2] is described as follows: sensitizers of A549 cells to miR-34 induction, primary screen, imaging, A549 dox-inducible miR-34, nuclei and caspase counts (AID 1347080). The settings on record: A549 miR-34 inducible, Hoechst nuclei count, 48 h.
Test [3] can be described thus: viability rescue of complex I mutant cybrids, primary screen, cell-based, galactose medium, ATP luminescence (AID 1645843;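 active means z-score of at least 1.8 in each of two replicates, scored against plate mean and spread of sample wells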;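 further: positive z means more ATP and so rescue of galactose-driven cybrid death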). The settings on record: complex I mutant cybrid cells, 72 h, stronger effect = higher value.
Where [4] appears, read: stronger effect = lower value, cell number ratio, induced over uninduced.
Setting [5] is: measured here: relative caspase fold change +Dox/-Dox.
Setting [6] is: measured here: total cells with miR-34 induction, stronger effect = lower value.
Setting [7] is: measured here: total cells without miR-34 induction.

The structures appear in SMILES notation. Values joined by “and” are separate entries in the source; they are usually repeats but may differ in a detail not shown here. Equal values may be shown once. Active and inactive are the calls of the source.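 How the source made its calls, unless noted: active means compounds whose cell count with miR-34 switched on is under 0.7 times the count with it off; inactive means the rest.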

For `COc1ccc(C2CC(c3c(O)cc(C)oc3=O)=NCCS2)c(OC)c1` (stereo unspecified), in test [1], the remaining activity (as a rule, the signal under treatment as a percentage of the control signal) was 98.6% (inactive). The results for the fold change in test [2] (setting [4]) and in test [2] (setting [5]) were 1.45 (inactive) and 2.3, respectively. The figures for the cell count in test [2] (setting [6]) and in test [2] (setting [7]) were 1350 and 929, respectively. The z-score in test [3] is -0.235 (inactive).
For the compound `OCCNCCCOc1cccc(Cl)c1Cl`, in test [1], the remaining activity was 98.9% (inactive). For the same compound, the fold change in test [2] (setting [4]) is 0.929 (inactive) and 0.971 (inactive); in test [2] (setting [5]), 0.846 and 1.42. The cell count in test [2] (setting [6]) was 5820 and 3550; in test [2] (setting [7]), 6260 and 3660. Besides, the z-score in test [3] is -0.65 (inactive).
In the case of `CNC(=O)[C@@H](Cc1ccccc1)N(C)C(=O)[C@@H](Cc1ccc2ccccc2c1)N(C)C(=O)/C=C/CC(C)(C)N`, the remaining activity in test [1] was 99.8% (inactive). For the same compound, the fold change was 1 (inactive) in test [2] (setting [4]) and 0.957 in test [2] (setting [5]). Moreover, the cell count amounted to 9200 in test [2] (setting [6]) and 9170 in test [2] (setting [7]). The z-score in test [3] is -0.39 (inactive).
As for `N[C@@H]1CCN(O)C1=O`, the remaining activity in test [1] is 121% (inactive). Further, the results for the fold change in test [2] (setting [4]) and in test [2] (setting [5]) were 0.981 (inactive) and 0.836, respectively. The cell count in test [2] (setting [6]) worked out at 9080; in test [2] (setting [7]), 9260. The z-score in test [3] was 0.66 (inactive).
Take `COc1ccc(S(=O)(=O)N2c3ccc(Cl)cc3[C@](O)(c3ccccc3Cl)[C@@H]2C(=O)N2CCC[C@H]2C(N)=O)cc1OC`: the remaining activity in test [1] was 97.7% (inactive). Moreover, the fold change in test [2] (setting [4]) was 0.908 (inactive); in test [2] (setting [5]), 1.22. For the same compound, the cell count in test [2] (setting [6]) came out at 8610; in test [2] (setting [7]) it was 9480. In addition, the z-score in test [3] is 0.855 (inactive).
Regarding `O=Nc1ccc(O)c2ncccc12`, in test [1], the remaining activity was 118% (inactive). Further, the fold change in test [2] (setting [4]) was 1.09 (inactive); in test [2] (setting [5]), 1.32. Also, the cell count came to 2920 in test [2] (setting [6]) and 2670 in test [2] (setting [7]). In addition, the z-score in test [3] is -1.02 (inactive).
Turning to `CN(C)c1nc(N)c(C(=O)Nc2cccnc2)nc1Cl`, the remaining activity in test [1] was 113% (inactive). Further, the figures for the fold change in test [2] (setting [4]) and in test [2] (setting [5]) were 0.904 (inactive) and 1.39, respectively. Further, the cell count in test [2] (setting [6]) amounted to 5930; in test [2] (setting [7]) it was 6560. For the same compound, the z-score in test [3] is 0.61 (inactive).
On to `CC1Nc2ccc(Cl)cc2S(=O)(=O)N1` (stereo unspecified), for which, in test [1], the remaining activity is 102% (inactive). For the same compound, the fold change in test [2] (setting [4]) is 0.919 (inactive); in test [2] (setting [5]), 0.718. The cell count in test [2] (setting [6]) worked out at 8550; in test [2] (setting [7]), 9300. The z-score in test [3] was 0.035 (inactive).
As for `CN1Cc2c(C(=O)OC(C)(C)C)ncn2-c2ccsc2C1=O`, the remaining activity in test [1] is 105% (inactive). Further, the fold change in test [2] (setting [4]) was 0.89 (inactive); in test [2] (setting [5]), 1.34. The values for the cell count in test [2] (setting [6]) and in test [2] (setting [7]) were 7080 and 7950, respectively. In test [3], the z-score is 0.15 (inactive).
On to `c1ncc(CC2CCNCC2)[nH]1`, for which the remaining activity in test [1] is 101% (inactive). Moreover, the results for the fold change in test [2] (setting [4]) and in test [2] (setting [5]) were 0.95 (inactive) and 0.717, respectively. Moreover, the figures for the cell count in test [2] (setting [6]) and in test [2] (setting [7]) were 8900 and 9370, respectively. In addition, the z-score in test [3] is 0.095 (inactive).
`CCn1c(=O)[nH]c2ccccc21`: in test [1], the remaining activity is 111% (inactive). The fold change was 0.854 (inactive) in test [2] (setting [4]) and 1.07 in test [2] (setting [5]). The cell count in test [2] (setting [6]) amounted to 7770; in test [2] (setting [7]) it was 9100. Moreover, the z-score in test [3] is -0.455 (inactive).
For the compound `CN(C)CCC1(c2ccc(Cl)cc2)Cc2ccccc2C(=O)O1` (stereo unspecified), the remaining activity in test [1] is 122% (inactive). Also, the fold change was 0.975 (inactive) in test [2] (setting [4]) and 1.4 in test [2] (setting [5]). Further, the cell count in test [2] (setting [6]) was 7700; in test [2] (setting [7]), 7900. In addition, the z-score in test [3] was -0.195 (inactive).
For the compound `Cc1cc(C(=O)O)sc1C(N)C(=O)O` (stereo unspecified), the remaining activity in test [1] was 83.4% (inactive). Besides, the fold change in test [2] (setting [4]) is 0.995 (inactive); in test [2] (setting [5]) it was 1.22. Moreover, the results for the cell count in test [2] (setting [6]) and in test [2] (setting [7]) were 8770 and 8820, respectively. For the same compound, in test [3], the z-score was 0.285 (inactive).
Take `Clc1cccc2c1CN(C1=NCCN1)C2`: the remaining activity in test [1] is 99.4% (inactive). For the same compound, the fold change in test [2] (setting [4]) was 0.914 (inactive); in test [2] (setting [5]) it was 0.792. The cell count in test [2] (setting [6]) was 9080; in test [2] (setting [7]) it was 9940. Further, in test [3], the z-score is -0.085 (inactive).
In the case of `CCC1(c2ncc[nH]2)Cc2ccccc2O1` (stereo unspecified), the remaining activity in test [1] is 118% (inactive). For the same compound, the fold change in test [2] (setting [4]) is 0.963 (inactive); in test [2] (setting [5]), 0.89. Also, the values for the cell count in test [2] (setting [6]) and in test [2] (setting [7]) were 9330 and 9690, respectively. Further, in test [3], the z-score was 0.05 (inactive).
Regarding `Clc1ccc(CCCOCCCN2CCCCC2)cc1`, the remaining activity in test [1] was 105% (inactive). Further, the fold change is 0.895 (inactive) in test [2] (setting [4]) and 1.39 in test [2] (setting [5]). Further, the cell count is 7600 in test [2] (setting [6]) and 8480 in test [2] (setting [7]). Also, the z-score in test [3] is -0.64 (inactive).
With `CNC(=O)Oc1ccc2c(c1)C1(C)CCN(C)C1N2C` (stereo unspecified), the remaining activity in test [1] was 128% (inactive). The fold change in test [2] (setting [4]) is 0.943 (inactive); in test [2] (setting [5]) it was 1.32. Further, the cell count was found to be 9440 in test [2] (setting [6]) and 10000 in test [2] (setting [7]). Also, the z-score in test [3] is -1 (inactive).
`Cc1c(C(=O)NN2CCOCC2)nn(-c2ccc(Cl)cc2Cl)c1-c1ccc(I)cc1`: the remaining activity in test [1] is 115% (inactive). Besides, the fold change was 0.846 (inactive) in test [2] (setting [4]) and 0.864 in test [2] (setting [5]). Further, the cell count in test [2] (setting [6]) is 8280; in test [2] (setting [7]), 9790. The z-score in test [3] was -0.285 (inactive).
Regarding `CC#CCOC(=O)C1=CCCN(C)C1`, in test [1], the remaining activity was 109% (inactive). The fold change was 0.936 (inactive) in test [2] (setting [4]) and 0.732 in test [2] (setting [5]). Moreover, the cell count in test [2] (setting [6]) is 8580; in test [2] (setting [7]), 9170. The z-score in test [3] is -0.46 (inactive).
As for `Clc1cccc(C=NC=Nc2cccc(Cl)c2)c1`, the remaining activity in test [1] is 117% (inactive). The fold change is 0.902 (inactive) in test [2] (setting [4]) and 0.788 in test [2] (setting [5]). In addition, the cell count in test [2] (setting [6]) was found to be 8200; in test [2] (setting [7]), 9090. Besides, the z-score in test [3] is 0.99 (inactive).
For the compound `CCCCOC(=O)c1cc2c(cn1)[nH]c1ccccc12`, the remaining activity in test [1] was 96.6% (inactive). The fold change was 0.861 (inactive) in test [2] (setting [4]) and 0.7 in test [2] (setting [5]). In addition, the cell count in test [2] (setting [6]) worked out at 7200; in test [2] (setting [7]), 8360. Further, the z-score in test [3] was 1.05 (inactive).
For `Cc1c(C(=O)N(C)C2CCCCC2)sc2nc3ccc(N)cc3n12`, the remaining activity in test [1] is 121% (inactive). Moreover, the fold change is 0.956 (inactive) in test [2] (setting [4]) and 1.28 in test [2] (setting [5]). For the same compound, the cell count amounted to 7660 in test [2] (setting [6]) and 8010 in test [2] (setting [7]). In test [3], the z-score was -0.64 (inactive).
As for `O=[N+]([O-])c1cc2nc(O)c(O)nc2cc1[N+](=O)[O-]`, in test [1], the remaining activity was 103% (inactive). Further, the fold change in test [2] (setting [4]) is 0.896 (inactive); in test [2] (setting [5]) it was 1.68. Moreover, the cell count in test [2] (setting [6]) was found to be 8310; in test [2] (setting [7]), 9280. For the same compound, in test [3], the z-score was -0.355 (inactive).
Regarding `O=C(c1ccc(F)cc1)C1CCN(CCCCc2ccccc2)CC1`, the remaining activity in test [1] is 113% (inactive). Further, the fold change in test [2] (setting [4]) was 0.877 (inactive); in test [2] (setting [5]), 1.29. For the same compound, the cell count in test [2] (setting [6]) was 8620; in test [2] (setting [7]), 9830. In addition, the z-score in test [3] was -0.88 (inactive).
With `CS/C(N)=C(C#N)/C(C#N)=C(\N)SC`, in test [1], the remaining activity is 109% (inactive). The fold change in test [2] (setting [4]) was 0.85 (inactive); in test [2] (setting [5]), 1.19. Also, the cell count turned out to be 8330 in test [2] (setting [6]) and 9800 in test [2] (setting [7]). In addition, the z-score in test [3] was -0.595 (inactive).
Turning to `COC(=O)C1=C(C)NC(C)=C(C(=O)OCCCN2CCC(c3ccccc3)(c3ccccc3)CC2)[C@@H]1c1cccc([N+](=O)[O-])c1`, in test [1], the remaining activity was 109% (inactive). Besides, the results for the fold change in test [2] (setting [4]) and in test [2] (setting [5]) were 1.06 (inactive) and 1.28, respectively. Moreover, the cell count in test [2] (setting [6]) stood at 310; in test [2] (setting [7]), 292. Besides, the z-score in test [3] was -0.83 (inactive).
